# Data from the supplement of paper PMC4100887.
# ± gives the standard deviation of the averaged measurements.
# Test system: K562
# Assay: relative cell viability (ATPlite) vs untreated control, with imatinib (fraction); higher = less toxic
# Details: 1 µM; 72 h; imatinib 0.125 µM
row,SMILES,relative cell viability
1,O=c1cc(N2CCOCC2)oc2c1ccc1ccccc12 [DNA-PK Inhibitor II],0.754 ± 0.023
2,COc1cc2ncnc(Nc3ccc(O)c(Br)c3)c2cc1OC [JAK3 Inhibitor II],0.717 ± 0.032
3,"N#Cc1cc([N+](=O)[O-])c2sc(C(N)=O)[n+]([O-])c2c1 [Polo-like Kinase Inhibitor II, BTO-1]",0.709 ± 0.056
4,O=C1C(Cl)=C(N2C(=O)CCC2=O)C(=O)c2ccccc21 [MEK Inhibitor II],0.653 ± 0.071
5,OCC(O)CCO/N=C1\C(c2c(O)[nH]c3ccccc23)=Nc2ccccc21 (configuration not stated) [Indirubin Derivative E804],0.644 ± 0.071
6,CCCOc1ccc(/C=C2/SC(=O)NC2=O)cc1 [PIM1/2 Kinase Inhibitor VI],0.802 ± 0.029
7,COc1nccc(-c2c(-c3ccc(F)cc3)ncn2C2CCC(O)CC2)n1 (configuration not stated),0.794 ± 0.067
8,Cc1nc(-c2ccccc2)c(-c2ccncc2)o1,0.649 ± 0.16
9,CC(C)[C@H](CO)Nc1nc(Nc2cccc(Cl)c2)c2ncn(C(C)C)c2n1 [Purvalanol A],0.75 ± 0.072
10,COc1cc(Nc2ncc3ccn(-c4cccc(CCC#N)c4)c3n2)cc(OC)c1OC [Keratinocyte Differentiation Inducer],0.459 ± 0.35
11,O=C1NCCc2[nH]c(-c3ccnc(-c4cnc5ccccc5c4)c3)cc21 [MK-2 Inhibitor III],0.709 ± 0.057
12,"CCCCCCCCCCCCCCCCn1cc[n+](Cc2ccccc2)c1C [eEF-2 Kinase Inhibitor, NH125]",0.401 ± 0.1
13,CC(C)n1cnc2c(NCc3ccccc3)nc(NCCCO)nc21 [Bohemine],0.797 ± 0.029
14,O=C(Nc1ccc(-c2cn[nH]c2)cc1)C1COc2ccccc2O1 (configuration not stated) [Rho Kinase Inhibitor V],0.687 ± 0.028
15,O=[N+]([O-])c1ccc(-c2nc(-c3ccc(F)cc3)c(-c3ccncc3)[nH]2)cc1,0.693 ± 0.039
16,CCN(CC)CCNC(=O)c1c(C)[nH]c(/C=C2\C(=O)Nc3ccc(Cl)cc32)c1C,0.799 ± 0.052

row,SMILES,relative cell viability
1,O=C(Nc1cccc(Nc2nccc(Nc3cccc(C(F)(F)F)c3)n2)c1)C1CC1 [Aurora Kinase Inhibitor III],0.755 ± 0.05
2,N#Cc1c(NC(=O)c2cccc3ccccc23)sc2c1CCCC2 [JNK Inhibitor IX],0.101 ± 0.04
3,NC(=O)Nc1sc(-c2ccccc2)cc1C(N)=O [IKK-2 Inhibitor VI],0.695 ± 0.056
4,"CC(C)(C)c1ccc(S(=O)(=O)Nc2ccc(-n3ccnc3)cc2)cc1 [Stem-Cell Factor/c-Kit Inhibitor, ISCK03]",0.742 ± 0.038
5,Cc1ccc([N+](=O)[O-])cc1S(=O)(=O)N(C)/N=C/c1cnc2ccc(Br)cn12 [PI 3-Kα Inhibitor VIII],0.681 ± 0.044
6,O=C1c2ccccc2-c2nc3nnnn3nc21 [PDK1/Akt/Flt Dual Pathway Inhibitor],0.0249 ± 0.0025
7,CC[n+]1c(/C=C/N(C)c2ccccc2)n(-c2ccccc2)c2ccc(-c3nc4ccccc4s3)cc21 [Akt Inhibitor IV],0.0639 ± 0.02
8,"O=C1Nc2ccc(Cl)cc2/C1=C/c1cc(Cl)c(O)c(Cl)c1 [PKR Inhibitor, Negative Control]",0.721 ± 0.058
9,O=C(c1cc2cc(O)ccc2[nH]1)c1cc2cc(O)ccc2[nH]1 [Flt-3 Inhibitor II],0.418 ± 0.035
10,CSc1nc(-c2ccnc(NC(C)c3ccccc3)c2)c(-c2ccc(F)cc2)[nH]1 (configuration not stated) [p38 MAP Kinase Inhibitor III],0.735 ± 0.038
11,c1nc2c(NC3CCCCC3)nc(Nc3ccc(N4CCOCC4)cc3)nc2[nH]1 [Reversine],0.398 ± 0.075
12,O=C1NC(=O)C(c2cn(CCCO)c3ncccc23)=C1c1cnccn1 [GSK-3b Inhibitor XI],0.757 ± 0.046
13,"N#CCCc1ccc2c(c1)-c1[nH]c3ccc([N+](=O)[O-])cc3c1CC(=O)N2 [Alsterpaullone, 2-Cyanoethyl]",0.153 ± 0.036
14,Brc1c(Br)c(Br)c2n[nH]nc2c1Br [Casein Kinase II Inhibitor I],0.833 ± 0.03
15,"CC[C@H](CO)Nc1nc(NCc2ccc(-c3ccccn3)cc2)c2ncn(C(C)C)c2n1 [CR8, (R)-Isomer]",0.0846 ± 0.015
16,CN1C(=O)C(Cc2c[nH]c3ccccc23)NC1=S (configuration not stated) [Necrostatin-1],0.785 ± 0.044
